Source: PubChem
USP17 block – inhibitors of human USP17 deubiquitinase. purified USP17, Ub-rhodamine cleavage fluorescence, 3 h. 47,000 tested, 6.5% active. A8MUK1. inhibition, % at 50 µM
USP30 inh – inhibitors of human USP30 deubiquitinase; purified USP30, Ub-rhodamine cleavage fluorescence; AID 1645860; 47,000 tested, 5.3% active; inhibition, % at 25 µM; Q70CQ3
Target sequence (Q70CQ3 whole entry, looked up): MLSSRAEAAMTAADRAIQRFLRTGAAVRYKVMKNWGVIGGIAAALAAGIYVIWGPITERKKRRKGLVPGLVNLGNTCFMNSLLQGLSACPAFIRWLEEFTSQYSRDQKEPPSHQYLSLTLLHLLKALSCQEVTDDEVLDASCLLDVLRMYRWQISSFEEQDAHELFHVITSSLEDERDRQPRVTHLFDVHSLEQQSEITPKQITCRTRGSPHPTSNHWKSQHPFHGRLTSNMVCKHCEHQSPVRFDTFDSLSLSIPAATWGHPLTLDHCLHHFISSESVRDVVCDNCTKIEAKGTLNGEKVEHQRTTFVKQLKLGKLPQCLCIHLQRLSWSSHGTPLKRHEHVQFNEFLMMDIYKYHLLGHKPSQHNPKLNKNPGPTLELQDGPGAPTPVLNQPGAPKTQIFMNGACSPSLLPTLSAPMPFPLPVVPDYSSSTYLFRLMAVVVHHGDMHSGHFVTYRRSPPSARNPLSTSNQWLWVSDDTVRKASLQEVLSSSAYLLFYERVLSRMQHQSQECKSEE
USP28 block – blocks human USP28 ubiquitin-rhodamine cleavage | Q96RU2 | purified USP28, Ub-rhodamine cleavage fluorescence, 30 min | inhibition, % at 25 µM | 47,000 tested, 3% active | AID 1645857
An asterisk follows results filed as active; i = inactive; . = no result given. Rows were chosen to be rich in hits. Some 11% of all compounds tested hit in one or more screens of this group. Rule as the data show it: active = inhibition above about 30%; inactive = the rest.

SMILES	USP17 block	USP30 inh	USP28 block
Cc1nc(C)c(-c2ccc(SCC(=O)Nc3ccc4c(c3)OCCO4)nn2)s1	-34.7	-115.2	-15.1
CC(=O)N1c2ccccc2O[C@@H]2C[C@@H](NC(=O)c3cccc(F)c3)[C@@H](O)[C@@H]21	3.1	5.0	6.3
Cc1cccc(C)c1NC(=O)CN1C(=O)CC(c2ccccc2)=Nc2ccccc21	3.9	9.1	-12.6
O=C1COc2ccc(NC(=O)c3cnn(Cc4ccccc4)c3)cc2N1	63.2*	19.4	11.7
COc1cc(O)cc2c1C(=O)O[C@@H](C[C@H]1CCC[C@H](C)O1)C2	-11.0	0.1	4.3
O=C1COc2ccccc2C/C=C/CC2(CCNCC2)C(=O)NCCN1	-21.8	-49.6	-13.0
C[C@H]1CC[C@@H]2N(CC3[C@@H]4C[C@H]5C(CC(=O)[C@H]6CC(=O)CC[C@@]65C)[C@@H]4CC[C@@H]3[C@]2(C)O)C1 (stereo partly drawn)	15.3	29.3	11.0
CC(=O)CSc1nc2sc3c(c2c(=O)n1-c1ccccc1)CCCC3	16.4	30.1*	6.9
Cc1cc(NC(=O)c2ccc(C(=O)Nc3cc(C)on3)s2)no1	20.2	-19.8	-12.9
O=C(CO)N1CCC2(CC1)OC(=O)N(Cc1ccccc1)c1ccccc12	-20.8	29.4	10.9
O=C(Cc1ccc(Br)cc1)Nc1ccc2c(c1)OCO2	44.2*	3.4	9.5
Cc1nc(C)c(CC(=O)N2CCC([C@@H]3NC(=O)N[C@H]4OCC[C@H]43)CC2)c(=O)[nH]1	6.1	8.0	0.5
Cc1nc(Nc2ncccn2)cc(C2CCCN2)n1 (stereo not drawn)	4.0	15.8	30.1*
O=C(Nc1ccc2c(c1)OCO2)c1cc(-c2cccnc2)n(-c2ccccc2)n1	30.1*	24.0	78.7*
O=c1ccc(-c2nc(-c3cnccn3)no2)cn1Cc1noc(-c2ccccc2)n1	-20.4	-98.4	-15.4
COc1ccc(-c2cc(-c3nnc(CSc4nc5ccccc5n4C)o3)c3ccccc3n2)cc1OC	57.7*	0.5	16.7
N#Cc1ccccc1Sc1ccccc1C(=O)Nc1ccc(Cl)cc1	0.3	3.6	-8.4
COCCCn1c(C(=O)N2CCC(C(N)=O)CC2)cc2c(=O)n3ccccc3nc21	-0.2	-0.2	-4.0
Cc1cc(C)n(-c2nc3ccccc3nc2N2CCN(c3ccc([N+](=O)[O-])cc3)CC2)n1	-3.4	13.3	2.4
CC(=O)Nc1ccc(C(=O)NCc2ccccc2F)c(N2CCCCC2)c1	-16.7	-17.9	36.9*
Cc1cc(=O)n(CC(=O)Nc2ccccc2)c(Nc2ccc(F)cc2)n1	69.2*	62.7*	42.8*
COc1cccc(CN2CCc3nc4nc(C)ccc4cc3C2)c1	-165.7	i	-272.1
O=C(CCCCn1c(=O)c2ccccc2n(Cc2ccccc2F)c1=O)NCCc1ccccc1	55.6*	-0.3	2.7
Cc1ccc(Cn2c(=O)c3ccccc3n3c(CCC(=O)NCC4CCCO4)nnc23)cc1 (stereo not drawn)	.	39.1*	14.7
CCOc1ccc(OCc2nnc(SCC(=O)N(C)C3CCS(=O)(=O)C3)n2-c2ccc(Cl)cc2)cc1 (stereo not drawn)	2.4	2.7	20.9
SMILES	USP17 block	USP30 inh	USP28 block
O=C(COc1cccc(-n2cnnn2)c1)Nc1cccc(F)c1	-6.0	-3.2	-3.8
CC(C)Oc1ccc(S(=O)(=O)N2CCOCC2)cc1NC(=O)c1cccc(Oc2ccccc2)c1	-24.3	16.0	7.7
CCCCOc1ncccc1-c1nc2ccccc2s1	-17.5	-39.3	-16.6
O=[N+]([O-])c1ccc2nc(/C=C/c3cc4ccccc4nc3N3CCOCC3)sc2c1	3.1	-84.7	-30.3
CN(C)c1ccc(NC(=O)C2c3ccccc3Oc3ccccc32)cc1	12.4	11.8	2.1
Fc1ccc(-c2nsc3c(N4CCCC4)ncnc23)cc1	32.0*	19.0	2.4
Cc1cc(C)c(NC(=O)CCC(=O)N2CCSc3ccccc32)c(C)c1	-45.6	-171.3	-33.6
Cc1nnc(NCC2COC3(COCCN(Cc4ccco4)C3)C2)o1 (stereo not drawn)	-14.0	13.6	-5.3
CCc1nnc2n1CC(c1ccc(NC(=O)c3cnn(C)c3C)cc1)CC2 (stereo not drawn)	-7.3	-25.6	-1.5
Cc1nnc(-c2cccnc2N2CCN(C(=O)NCC(C)C)CC2)o1	-0.3	2.6	3.9
CC(C)(C)C(=O)Cn1c(=O)n(-c2ccc(CC(=O)NC3CCCC3)cc2)c(=O)c2ccccc21	-17.4	-54.5	-15.2
CCc1ccc2[nH]c3c(c(=O)c2c1)CN(CC(=O)NCc1ccc2c(c1)OCO2)CC3	70.4*	23.9	19.3
COc1ccc(-c2c(C(=O)O)sc3c2NC(=O)CC3c2ccccc2F)cc1 (stereo not drawn)	9.9	.	.
COc1cc2ncnc(NCc3ccco3)c2cc1OC	8.3	5.7	1.2
COc1ccc(Sc2nc(-c3ccccn3)ncc2OC)cc1	6.1	35.4*	8.0
